For assay [1], the target named is Glucocorticoid receptor (Homo sapiens) (UniProt P04150). Description: ATG_GR_TRANS: Attagene TRANS-FACTORIAL HepG2 Assay for human Glucocorticoid Receptor (GR) (AID 2282978; active means hit-call score of the fitted dose curve at least 0.9, where 1 is the maximum;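 further: activators score as hits since higher reporter transcript over DMSO is fitted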). The conditions noted are these: HepG2 Attagene TRANS GR reporter, mRNA transcription. An outline of the steps:
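Readout is reporter transcript from a chimeric GR-Gal4 acting on GAL4-UAS in transfected human HepG2 liver cells after 24 h exposure, quantified by RT-PCR and capillary electrophoresis. Activation fitted upward against DMSO.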

Assay [2] addresses Oxysterols receptor LXR-alpha (Homo sapiens) (UniProt Q13133). Description: ATG_LXRa_TRANS: Attagene TRANS-FACTORIAL HepG2 Assay for human Liver X Receptor alpha (LXRa) (AID 2282980; active means hit-call score of the fitted dose curve at least 0.9, where 1 is the maximum). The conditions noted are these: HepG2 Attagene TRANS reporter, LXRa transactivation. In outline: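 HepG2 cells were transiently transfected with multiplexed reporter units driven by chimeric LXRa–GAL4 fusion proteins, then dosed for 24 h. Reporter mRNA was quantified by RT-PCR, fluorescent labelling and capillary electrophoresis; gain of signal fitted against DMSO baseline.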

For assay [3], the target named is Oxysterols receptor LXR-beta (Homo sapiens) (UniProt P55055). Description: ATG_LXRb_TRANS: Attagene TRANS-FACTORIAL HepG2 Assay for human Liver X Receptor beta (LXRb) (AID 2282981; active means hit-call score of the fitted dose curve at least 0.9, where 1 is the maximum). The conditions noted are these: HepG2 Attagene TRANS GAL4-LXRb reporter, mRNA. An outline of the steps:
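After 24 h chemical treatment of transfected HepG2 cells carrying exogenous NR-Gal4 chimeras, reporter mRNA was quantified by fluorescent RT-PCR and capillary electrophoresis; activity taken as increase over DMSO controls.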

Assay [4] deals with Hepatocyte nuclear factor 4-alpha (Homo sapiens) (UniProt P41235). The assay is described as follows: ATG_HNF4a_TRANS: Attagene TRANS-FACTORIAL HepG2 Assay for human Hepatocyte Nuclear Factor 4 alpha (HNF4a) (AID 2282982; active means hit-call score of the fitted dose curve at least 0.9, where 1 is the maximum). The conditions noted are these: HepG2 HNF4a transactivation reporter, mRNA readout. In outline:
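Activity of an exogenous HNF4a–Gal4 fusion scored as induced GAL4-UAS reporter transcripts after 24 h chemical exposure of transfected human HepG2 cells. Read-out via RT-PCR with 6-FAM labelling and capillary electrophoresis; rise over DMSO baseline.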

Assay [5] can be described thus: ATG_M_32_TRANS: Attagene TRANS-FACTORIAL HepG2 Assay for M32 Transcription Factor (Internal Marker) (AID 2282984; active means hit-call score of the fitted dose curve at least 0.9, where 1 is the maximum;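 further: transcript level of a background control reporter unit measured by RT-PCR and capillary electrophoresis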). The conditions noted are these: HepG2 Attagene TRANS M32 internal marker reporter. In outline:
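Internal background reporter in transfected HepG2: after 24 h chemical exposure, RNA reverse-transcribed, reporter cDNA amplified, fluorescently labelled and HpaI-cut, then sized by capillary electrophoresis. Gain of signal fitted against DMSO control.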

Assay [6] has as its target Transcriptional activator Myb (Homo sapiens) (UniProt P10242). The assay is described as follows: ATG_Myb_CIS: Attagene CIS-FACTORIAL HepG2 Assay for human Myeloblastosis (Myb) Proto-Oncogene Transcription Factor (AID 2282986). The conditions noted are these: HepG2 Attagene CIS-FACTORIAL Myb reporter transcription; actives raise or lower the signal. An outline of the steps:
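Reporter mRNA is quantified by RT-PCR and capillary electrophoresis 24 h after dosing HepG2 cells transfected with cis-regulated reporter units, which track endogenous transcription factor activity. Gain and loss of signal are fitted versus DMSO baseline.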

Assay [7] has as its target Nuclear respiratory factor 1 (Homo sapiens) (UniProt Q16656). Description: ATG_NRF1_CIS: Attagene CIS-FACTORIAL HepG2 Assay for human Nuclear Respiratory Factor 1 (NRF1) Orphan Gene (AID 2282987). The conditions noted are these: HepG2 NRF1 cis-element reporter, Attagene multiplex; actives raise or lower the signal. An outline of the steps: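 Endogenous NRF1-driven reporter transcription in transfected HepG2 cells after 24 h treatment. Readout: RT-PCR products, 6-FAM labelled and resolved by capillary electrophoresis; changes fitted both directions relative to DMSO.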

Assay [8] can be described thus: ATG_NFI_CIS: Attagene CIS-FACTORIAL HepG2 Assay for human Nuclear Factor I (NFI) (AID 2282989). The conditions noted are these: HepG2 cis-regulatory reporter, NFI response element transcription; actives raise or lower the signal. An outline of the steps:
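After transient transfection of HepG2 with cis-promoter reporter constructs and 24 h dosing, RNA is reverse-transcribed, amplified, 6-FAM end-labelled and HpaI-digested before capillary analysis. Bidirectional curve fitting against DMSO.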

Assay [9] addresses Myc proto-oncogene protein (Homo sapiens) (UniProt P01106). Description: ATG_Myc_CIS: Attagene CIS-FACTORIAL HepG2 Assay for human Myelocytomatosis (Myc) Proto-Oncogene Transcription Factor (AID 2282990). The conditions noted are these: HepG2, Attagene cis-reporter transcription factor activity; actives raise or lower the signal. An outline of the steps:
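HepG2, transient MRTU transfection (cis promoters, endogenous TFs); 24 h dosing; TriZol RNA → oligo(dT) RT → PCR → 6-FAM primer extension → HpaI cut → CE. Bidirectional fit vs DMSO.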

Assay [10] is described as follows: ATG_NF_kB_CIS: Attagene CIS-FACTORIAL HepG2 Assay for human Nuclear Factor Kappa B (NF-kB) (AID 2282991). The conditions noted are these: HepG2 Attagene cis-factorial NF-kB reporter mRNA; actives raise or lower the signal. An outline of the steps:
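Readout is reporter transcript level, gain or loss versus DMSO, measured 24 h post-dose via RT-PCR, fluorescent labelling and capillary electrophoresis. Human HepG2 liver cells carried transiently transfected CIS reporter constructs reflecting endogenous factors.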

Assay [11] can be described thus: ATG_NRF2_ARE_CIS: Attagene CIS-FACTORIAL HepG2 Assay for human Nuclear Factor Erythroid 2 Related Factor 2 (NFR2) response to Antioxidant Response Elements (ARE) (AID 2282992). The conditions noted are these: HepG2 Attagene ARE/NRF2 reporter, transcription factor activity; actives raise or lower the signal. In outline: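 Using transiently transfected HepG2 cells exposed for 24 h, reporter mRNA levels were determined by RT-PCR with fluorescent primer extension and capillary electrophoresis, analysed for gain or loss of signal against DMSO.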

Assay [12] can be described thus: ATG_Oct_MLP_CIS: Attagene CIS-FACTORIAL HepG2 Assay for human Octamer-Binding Transcription Factor (Oct) (AID 2282993). The conditions noted are these: HepG2 Attagene cis-factorial Oct reporter, mRNA; actives raise or lower the signal. In outline: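 Cells of the HepG2 line express promoter-controlled reporter sequences whose mRNA levels, after 24 h treatment, are measured by RT-PCR and capillary electrophoresis. Increases and decreases are scored relative to DMSO.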

Assay [13] concerns the target Cellular tumor antigen p53 (Homo sapiens) (UniProt P04637). The assay is described as follows: ATG_p53_CIS: Attagene CIS-FACTORIAL HepG2 Assay for human p53 Transcription Factor (AID 2282994). The conditions noted are these: HepG2 p53 cis-element reporter, Attagene mRNA; actives raise or lower the signal. In outline: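 In HepG2 cells, reporter transcription units under cis-regulatory promoters were transiently introduced. Following 24 h treatment, RNA was processed to labelled, digested cDNA fragments read by capillary electrophoresis; fitting was bidirectional versus DMSO.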

Assay [14] addresses Bile acid receptor (Homo sapiens) (UniProt Q96RI1). Description: ATG_FXR_TRANS: Attagene TRANS-FACTORIAL HepG2 Assay for Farnesoid X Receptor (FXR) (AID 2282979; active means hit-call score of the fitted dose curve at least 0.9, where 1 is the maximum;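 further: hits raise reporter mRNA above DMSO so AC50 marks FXR activation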). The conditions noted are these: HepG2 Attagene TRANS FXR-GAL4 reporter transcription. An outline of the steps: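 HepG2 cells transiently transfected with reporter constructs in which a chimeric FXR-GAL4 protein drives a GAL4-UAS reporter; 24 h compound exposure. Reporter mRNA measured by RT-PCR, FAM labelling, HpaI digestion and capillary electrophoresis; gain-of-signal versus DMSO.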

Assay [15] in a line: ATG_M_06_TRANS: Attagene TRANS-FACTORIAL HepG2 Assay for M06 Transcription Factor (Internal Marker) (AID 2282983; active means hit-call score of the fitted dose curve at least 0.9, where 1 is the maximum;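 on AC50: potency for rise in reporter mRNA above DMSO baseline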). The conditions noted are these: HepG2 Attagene TRANS M06 internal marker reporter. An outline of the steps: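 In this multiplexed HepG2 system, compounds are incubated 24 h with cells carrying GAL4-UAS reporter units. Reporter RNA is amplified and resolved by capillary electrophoresis, and induction is scored against DMSO.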

In assay [16] the target is Nuclear receptor subfamily 4 group A member 2 (Homo sapiens) (UniProt P43354). The assay is described as follows: ATG_NURR1_TRANS: Attagene TRANS-FACTORIAL HepG2 Assay for human Nuclear Receptor Related Protein 1 (NURR1) (AID 2282985; active means hit-call score of the fitted dose curve at least 0.9, where 1 is the maximum). The conditions noted are these: HepG2 Attagene TRANS reporter, mRNA readout. An outline of the steps: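 Reporter transcript induction, measured by RT-PCR with fluorescent labelling, HpaI digestion and capillary electrophoresis, after 24 hr dosing of human HepG2 cells transiently expressing an exogenous NR-Gal4 fusion with GAL4-UAS-driven reporters; DMSO as baseline.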

Assay [17] in a line: BSK_3C_uPAR: BioMAP Diversity Plus: 3C Assay for Urokinase-type plasminogen activator receptor (uPAR) Biomarker Activity (AID 2282998). The conditions noted are these: BioMAP 3C HUVEC, uPAR biomarker ELISA; actives raise or lower the signal. An outline of the steps:
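Endothelial primary cells of human umbilical vein origin received test chemical; 24 h later uPAR was assayed by ELISA. Fitting was bidirectional, DMSO as negative control.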

The nature of assay [18]: BSK_3C_VCAM1: BioMAP Diversity Plus: 3C Assay for Vascular cell adhesion molecule 1 (VCAM1) Biomarker Activity (AID 2282999). The conditions noted are these: BioMAP 3C HUVEC, VCAM1 ELISA, cytokine-stimulated; actives raise or lower the signal. An outline of the steps: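 Activity fitted in both directions relative to DMSO, with ELISA measurement of the surface marker on primary HUVEC (3C) at 24 h post-treatment; parallel SRB staining (0.1% SRB, TCA-fixed, 560 nm) flagged overt cytotoxicity.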

Assay [19] is described as follows: BSK_3C_TissueFactor: BioMAP Diversity Plus: 3C Assay for Tissue Factor Biomarker Activity (AID 2282997). The conditions noted are these: BioMAP 3C HUVEC, tissue factor biomarker readout; actives raise or lower the signal. An outline of the steps: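 Readout: Tissue Factor ELISA. Cells: human primary umbilical vein endothelium. Time: 24 h after dosing. Analysis: bidirectional fit, DMSO baseline.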

Each structure is given as a SMILES string. Results filed as inconclusive are left out. Calls of active or inactive are those of the source. How the source made its calls, unless noted: active means hit-call score of the fitted dose curve at least 0.9, where 1 is the maximum; inactive means score below 0.9.

Sequence of Glucocorticoid receptor (Homo sapiens) (P04150 whole entry, looked up, the tested form may be a part): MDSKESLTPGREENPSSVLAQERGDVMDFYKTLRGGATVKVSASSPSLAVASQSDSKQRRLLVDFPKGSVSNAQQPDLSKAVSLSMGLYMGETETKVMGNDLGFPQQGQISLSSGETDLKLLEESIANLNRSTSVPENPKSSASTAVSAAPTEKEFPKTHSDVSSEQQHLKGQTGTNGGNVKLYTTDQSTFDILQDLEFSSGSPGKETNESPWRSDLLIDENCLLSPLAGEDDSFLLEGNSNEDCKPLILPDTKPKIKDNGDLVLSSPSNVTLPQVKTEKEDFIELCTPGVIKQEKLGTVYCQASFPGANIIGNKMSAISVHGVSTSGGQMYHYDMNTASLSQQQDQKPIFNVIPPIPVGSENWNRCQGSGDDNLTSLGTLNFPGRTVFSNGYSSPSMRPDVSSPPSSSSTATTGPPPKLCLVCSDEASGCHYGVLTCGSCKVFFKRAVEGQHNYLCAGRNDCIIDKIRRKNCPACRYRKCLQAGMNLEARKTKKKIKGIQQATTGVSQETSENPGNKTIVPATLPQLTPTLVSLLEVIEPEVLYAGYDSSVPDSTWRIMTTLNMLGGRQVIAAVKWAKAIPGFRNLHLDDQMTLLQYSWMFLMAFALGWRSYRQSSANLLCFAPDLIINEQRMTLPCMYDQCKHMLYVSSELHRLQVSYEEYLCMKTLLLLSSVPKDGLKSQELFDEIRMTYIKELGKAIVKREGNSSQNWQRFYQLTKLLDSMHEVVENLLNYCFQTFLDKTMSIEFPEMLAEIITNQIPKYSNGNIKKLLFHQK
Sequence of Bile acid receptor (Homo sapiens) (Q96RI1 whole entry, looked up, the tested form may be a part): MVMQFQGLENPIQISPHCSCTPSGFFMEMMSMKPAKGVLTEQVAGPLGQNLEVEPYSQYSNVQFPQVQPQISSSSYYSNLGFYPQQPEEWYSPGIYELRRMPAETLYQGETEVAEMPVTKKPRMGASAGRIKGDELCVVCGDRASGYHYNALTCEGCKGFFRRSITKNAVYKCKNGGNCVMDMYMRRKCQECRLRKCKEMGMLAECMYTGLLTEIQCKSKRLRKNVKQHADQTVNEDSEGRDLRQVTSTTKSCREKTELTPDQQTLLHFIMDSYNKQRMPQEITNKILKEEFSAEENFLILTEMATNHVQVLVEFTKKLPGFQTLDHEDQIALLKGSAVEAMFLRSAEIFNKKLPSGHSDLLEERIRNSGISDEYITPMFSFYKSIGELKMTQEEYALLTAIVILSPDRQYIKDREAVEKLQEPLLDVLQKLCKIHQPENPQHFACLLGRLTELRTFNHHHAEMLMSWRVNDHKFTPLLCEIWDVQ
Sequence of Transcriptional activator Myb (Homo sapiens) (P10242 whole entry, looked up): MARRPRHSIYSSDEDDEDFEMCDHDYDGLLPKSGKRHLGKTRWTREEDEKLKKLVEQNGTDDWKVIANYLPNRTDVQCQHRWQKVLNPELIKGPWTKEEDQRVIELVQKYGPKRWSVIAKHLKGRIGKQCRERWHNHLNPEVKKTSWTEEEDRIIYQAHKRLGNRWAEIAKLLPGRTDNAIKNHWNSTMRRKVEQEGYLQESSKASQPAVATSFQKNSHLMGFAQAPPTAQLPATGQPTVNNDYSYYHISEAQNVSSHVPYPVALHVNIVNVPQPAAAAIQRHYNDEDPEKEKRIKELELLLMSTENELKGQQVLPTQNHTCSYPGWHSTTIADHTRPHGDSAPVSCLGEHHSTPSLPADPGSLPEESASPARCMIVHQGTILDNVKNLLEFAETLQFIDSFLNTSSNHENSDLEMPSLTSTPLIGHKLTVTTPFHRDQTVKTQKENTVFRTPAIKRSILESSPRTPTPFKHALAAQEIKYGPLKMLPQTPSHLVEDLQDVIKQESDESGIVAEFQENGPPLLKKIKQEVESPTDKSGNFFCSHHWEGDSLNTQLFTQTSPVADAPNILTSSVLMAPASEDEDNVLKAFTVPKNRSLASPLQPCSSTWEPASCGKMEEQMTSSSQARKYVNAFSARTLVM
Sequence of Myc proto-oncogene protein (Homo sapiens) (P01106 whole entry, looked up): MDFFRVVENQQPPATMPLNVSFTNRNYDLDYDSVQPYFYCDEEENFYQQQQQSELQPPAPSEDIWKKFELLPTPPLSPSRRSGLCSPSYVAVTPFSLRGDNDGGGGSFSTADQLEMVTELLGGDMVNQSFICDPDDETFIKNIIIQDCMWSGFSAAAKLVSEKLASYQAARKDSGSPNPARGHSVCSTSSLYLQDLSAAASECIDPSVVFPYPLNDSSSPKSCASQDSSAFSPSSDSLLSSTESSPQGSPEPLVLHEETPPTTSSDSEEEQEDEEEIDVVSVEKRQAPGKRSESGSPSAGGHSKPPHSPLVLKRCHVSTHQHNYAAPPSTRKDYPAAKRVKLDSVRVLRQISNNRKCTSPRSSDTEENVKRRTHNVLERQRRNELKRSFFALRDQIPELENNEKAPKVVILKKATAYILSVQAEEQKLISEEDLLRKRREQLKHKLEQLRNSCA
Sequence of Cellular tumor antigen p53 (Homo sapiens) (P04637 whole entry, looked up, the tested form may be a part): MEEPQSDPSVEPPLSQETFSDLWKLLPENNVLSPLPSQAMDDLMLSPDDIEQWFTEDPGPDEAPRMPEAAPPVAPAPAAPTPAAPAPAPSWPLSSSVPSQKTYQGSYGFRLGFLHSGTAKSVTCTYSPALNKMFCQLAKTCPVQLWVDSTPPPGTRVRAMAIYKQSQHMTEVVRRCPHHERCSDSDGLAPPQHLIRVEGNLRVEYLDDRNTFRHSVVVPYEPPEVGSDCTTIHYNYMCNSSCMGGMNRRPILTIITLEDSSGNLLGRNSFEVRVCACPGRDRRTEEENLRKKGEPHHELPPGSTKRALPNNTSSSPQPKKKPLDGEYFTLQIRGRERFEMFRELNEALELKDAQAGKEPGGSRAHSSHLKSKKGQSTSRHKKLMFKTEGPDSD
Sequence of Nuclear respiratory factor 1 (Homo sapiens) (Q16656 whole entry, looked up): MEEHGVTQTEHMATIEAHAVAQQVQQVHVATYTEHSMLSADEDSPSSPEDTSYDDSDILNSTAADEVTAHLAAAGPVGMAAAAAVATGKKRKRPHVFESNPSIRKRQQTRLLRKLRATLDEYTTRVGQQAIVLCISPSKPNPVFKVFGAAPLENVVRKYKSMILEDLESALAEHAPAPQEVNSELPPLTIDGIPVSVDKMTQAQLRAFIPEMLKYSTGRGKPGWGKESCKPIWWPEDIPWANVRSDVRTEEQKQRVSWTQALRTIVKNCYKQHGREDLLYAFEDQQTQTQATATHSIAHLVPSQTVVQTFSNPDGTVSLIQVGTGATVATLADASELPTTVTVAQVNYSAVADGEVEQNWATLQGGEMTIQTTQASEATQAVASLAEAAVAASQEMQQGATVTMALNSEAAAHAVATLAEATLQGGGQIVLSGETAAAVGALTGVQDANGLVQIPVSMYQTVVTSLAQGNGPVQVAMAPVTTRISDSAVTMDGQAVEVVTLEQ
Sequence of Hepatocyte nuclear factor 4-alpha (Homo sapiens) (P41235 whole entry, looked up, the tested form may be a part): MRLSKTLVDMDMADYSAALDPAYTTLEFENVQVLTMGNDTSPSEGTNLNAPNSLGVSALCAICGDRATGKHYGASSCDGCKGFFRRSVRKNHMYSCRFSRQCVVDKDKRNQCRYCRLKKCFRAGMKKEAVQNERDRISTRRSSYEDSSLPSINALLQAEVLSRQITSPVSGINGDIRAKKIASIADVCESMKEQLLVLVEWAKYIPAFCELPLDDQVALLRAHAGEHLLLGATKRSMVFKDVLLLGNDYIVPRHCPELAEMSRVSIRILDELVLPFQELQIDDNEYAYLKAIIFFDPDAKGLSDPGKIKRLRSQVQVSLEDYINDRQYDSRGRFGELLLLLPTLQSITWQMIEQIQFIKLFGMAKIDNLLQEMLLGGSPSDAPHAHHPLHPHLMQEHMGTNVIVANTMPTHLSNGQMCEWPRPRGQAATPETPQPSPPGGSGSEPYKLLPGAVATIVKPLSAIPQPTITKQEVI
Sequence of Nuclear receptor subfamily 4 group A member 2 (Homo sapiens) (P43354 whole entry, looked up, the tested form may be a part): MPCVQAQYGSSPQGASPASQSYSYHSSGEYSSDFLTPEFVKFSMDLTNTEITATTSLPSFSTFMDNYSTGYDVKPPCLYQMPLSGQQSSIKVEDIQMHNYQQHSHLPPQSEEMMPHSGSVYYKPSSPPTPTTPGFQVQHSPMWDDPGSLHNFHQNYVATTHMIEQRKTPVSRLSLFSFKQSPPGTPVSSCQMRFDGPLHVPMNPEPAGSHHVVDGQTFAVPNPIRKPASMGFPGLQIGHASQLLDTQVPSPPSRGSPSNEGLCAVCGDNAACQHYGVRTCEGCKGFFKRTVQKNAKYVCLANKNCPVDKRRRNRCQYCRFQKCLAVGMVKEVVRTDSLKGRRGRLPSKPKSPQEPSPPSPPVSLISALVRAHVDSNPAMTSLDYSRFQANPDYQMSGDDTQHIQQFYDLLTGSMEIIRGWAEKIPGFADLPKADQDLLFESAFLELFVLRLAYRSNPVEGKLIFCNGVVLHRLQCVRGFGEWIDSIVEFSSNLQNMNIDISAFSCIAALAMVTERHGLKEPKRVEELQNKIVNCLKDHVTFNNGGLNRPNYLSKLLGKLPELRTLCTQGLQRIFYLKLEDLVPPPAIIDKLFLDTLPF
Sequence of Oxysterols receptor LXR-alpha (Homo sapiens) (Q13133 whole entry, looked up, the tested form may be a part): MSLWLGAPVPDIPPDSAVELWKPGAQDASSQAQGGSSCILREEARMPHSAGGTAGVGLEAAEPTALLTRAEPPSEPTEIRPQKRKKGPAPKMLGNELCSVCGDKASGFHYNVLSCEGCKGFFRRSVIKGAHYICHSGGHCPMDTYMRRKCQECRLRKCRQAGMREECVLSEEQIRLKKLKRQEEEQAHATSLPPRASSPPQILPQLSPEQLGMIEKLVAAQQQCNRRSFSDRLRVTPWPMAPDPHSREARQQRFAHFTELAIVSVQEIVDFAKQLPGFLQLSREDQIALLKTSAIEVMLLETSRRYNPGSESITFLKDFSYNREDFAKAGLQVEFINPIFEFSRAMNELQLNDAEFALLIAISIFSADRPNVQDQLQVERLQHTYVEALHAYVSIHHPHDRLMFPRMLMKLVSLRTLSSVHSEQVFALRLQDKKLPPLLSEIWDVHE

On to `O=NN1CCCC1`, for which the molecule was classed as inactive in [1], in [2], in assay [3], in assay [4], in assay [5] and in assay [6]. Moreover, the molecule was classed as inactive in assay [7], in assay [8], in [9], in [10], in assay [11] and in assay [12]. For the same molecule, the result in assay [13] was inactive.
Broadly, the AC50 is the midpoint of the concentration-response curve, whichever way the signal moves. As to `Cc1cc(C)c(C(=O)P(=O)(c2ccccc2)c2ccccc2)c(C)c1`, the result in [1], in assay [14], in assay [7], in assay [10], in [12] and in [13] was inactive. Also, the concentration at half-maximal activity (AC50) is 173 µM (active) in [15]; 62.4 µM (active) in assay [6]; 55.2 µM (active) in assay [8]; 49.1 µM (active) in assay [9]; 4.78 µM (active) in [11].
Take `CCOc1ccc(C(C)(C)COCc2cccc(Oc3ccccc3)c2)cc1`: the molecule was classed as inactive in [1], in [14], in [5], in [16], in [6] and in assay [7]. In addition, the call in [8], in assay [9], in [10], in assay [11], in assay [12] and in assay [13] was inactive. The result in [17] and in assay [18] was inactive.
Turning to `Cc1ccc(C(=O)Cl)cc1`, the molecule was called inactive in [1], in assay [2], in assay [4], in assay [15], in [5] and in assay [6]. The call in [7], in [8], in assay [9], in [10], in [11] and in assay [12] was inactive. Besides, in assay [13], the outcome was inactive.
Take `OCC(F)(F)OC(F)(F)C(F)(F)OC(F)(F)CO`: the molecule was called inactive in assay [1], in [14], in assay [15], in assay [5], in assay [16] and in [6]. Also, the call in assay [7], in assay [8], in [9], in assay [10], in assay [11] and in assay [12] was inactive. In addition, the molecule was called inactive in [13], in assay [19], in assay [17] and in [18].

The values are drawn from PubChem BioAssay (EPA / NIEHS).
